# Results filed as inconclusive are left out. Activity calls are given as the source filed them. Unless noted, cut-off not given; nearly all actives show AC50 up to about 26 µM.
# Columns and labels:
# [1] = viability loss in pontine glioma line – cell-based, SU-DIPG-XVII, MIPE5.0, CellTiter-Glo, qHTS, dose response (AID 1347060); settings: CellTiter-Glo ATP luminescence;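 on AC50: cells exposed to compound for 48 hours before viability readout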
# [2] = viability loss in pontine glioma line – cell-based, SU-DIPG-XIII, MIPE5.0, CellTiter-Glo, qHTS, dose response (AID 1347064; cut-off not given, nearly all actives have AC50 up to about 23 µM;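 on AC50: cells exposed to compound for 48 hours before the viability read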); settings: CellTiter-Glo ATP luminescence
# [3] = viability loss in pontine glioma line – cell-based, SU-DIPG-XXV, MIPE5.0, CellTiter-Glo, qHTS, dose response (AID 1347065); settings: CellTiter-Glo ATP luminescence;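 further: cells exposed to compound for 48 hours before ATP readout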
# [4] = JHH-DIPG-1 glioma cell viability, MIPE5.0 library, CellTiter-Glo luminescence, qHTS (AID 1347067); settings: JHH-DIPG-1 glioma viability, CellTiter-Glo ATP luminescence;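 further: cells exposed to compound for 48 hours before readout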
# [5] = growth inhibition of DIPG cells – cell-based, MIPE5.0 library, qHTS (AID 1347068; cut-off not given, nearly all actives have IC50 up to about 30 µM;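 on IC50: cells exposed to compound for 48 hours before viability readout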); settings: SU-DIPG-XXV viability
# [6] = viability loss with induced miR-34 in A549 – imaging, A549 dox-inducible miR-34, nuclei and caspase counts, primary screen (AID 1347080;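 active means compounds whose cell count with miR-34 switched on is under 0.7 times the count with it off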); settings: A549 miR-34 inducible, Hoechst nuclei count, 48 h
# [7] = P. berghei load reduction in hepatocytes – cell-based, HepG2, luciferase luminescence, HepG2 viability, primary screen (AID 624349; in the data active means parasite load remaining mostly below about 12%, no sharp cut-off; inactive means mostly above about 10%;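 further: 100% = mean of DMSO negative control wells on the same plate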); settings: P. berghei liver stage in HepG2, luciferase luminescence, concentration not given here; parasite load remaining: stronger effect = lower value; viability: measured here: HepG2 viability without parasites
# [8] = MELAS cybrid and Rieske KO viability enhancers – cell-based, MELAS cybrids, Rieske KO mouse fibroblasts, CellTiter-Glo, primary screen (AID 1508586;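 active means mean z-score across replicates of 1.96 or higher in either the MELAS or the Rieske mutant cell line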;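 further: z relative to plate mean and SD of compound and empty wells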); settings: low glucose
# [9] = viability loss in pontine glioma line – cell-based, JHH-DIPG-1, MIPE4.0, CellTiter-Glo, qHTS, dose response (AID 1347062; cut-off not given, nearly all actives have AC50 up to about 27 µM;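 on AC50: cells exposed to compound for two days before readout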); settings: JHH-DIPG-1 viability, CellTiter-Glo ATP luminescence
# [10] = viability loss in pontine glioma line – cell-based, SU-DIPG-IV, MIPE4.0, CellTiter-Glo, qHTS, dose response (AID 1347063; cut-off not given, nearly all actives have AC50 up to about 30 µM;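 further: compound exposure lasted 48 hours before the viability readout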); settings: CellTiter-Glo ATP luminescence
# [11] = growth inhibition of DIPG cells – cell-based, MIPE4.0 library, CellTiter-Glo luminescence, qHTS (AID 1347066; cut-off not given, nearly all actives have AC50 up to about 30 µM;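 further: cells exposed to compound for 48 hours before readout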); settings: SU-DIPG-VI viability, CellTiter-Glo ATP luminescence
# [12] = compounds altering HSF1 focus formation in cells – imaging, Selleck Cancer Library (AID 1347162; in the data active means plate-normalised HSF1 focus index below about 0.46); settings: human cells, HSF1 nuclear foci imaging, at 10 µM; SSMD: measured here: HSF1 foci SSMD mean; cell count: measured here: cell number; plate-normalised HSF1 focus index: stronger effect = lower value
# [13] = molecular target: NAD(+) hydrolase SARM1 (Homo sapiens) (UniProt Q6SZW1); assay: blocking NAD cleavage by SARM1 SAM-TIR – cell lysate, NAD-Glo luminescence (AID 1508614;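 active means compound whose remaining NAD level is above about 45 nM, limit read from the data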); settings: SAM-TIR HEK293T lysate NADase, at 1 µM, stronger effect = higher value
# Sequence of NAD(+) hydrolase SARM1 (Homo sapiens) (Q6SZW1 whole entry, looked up): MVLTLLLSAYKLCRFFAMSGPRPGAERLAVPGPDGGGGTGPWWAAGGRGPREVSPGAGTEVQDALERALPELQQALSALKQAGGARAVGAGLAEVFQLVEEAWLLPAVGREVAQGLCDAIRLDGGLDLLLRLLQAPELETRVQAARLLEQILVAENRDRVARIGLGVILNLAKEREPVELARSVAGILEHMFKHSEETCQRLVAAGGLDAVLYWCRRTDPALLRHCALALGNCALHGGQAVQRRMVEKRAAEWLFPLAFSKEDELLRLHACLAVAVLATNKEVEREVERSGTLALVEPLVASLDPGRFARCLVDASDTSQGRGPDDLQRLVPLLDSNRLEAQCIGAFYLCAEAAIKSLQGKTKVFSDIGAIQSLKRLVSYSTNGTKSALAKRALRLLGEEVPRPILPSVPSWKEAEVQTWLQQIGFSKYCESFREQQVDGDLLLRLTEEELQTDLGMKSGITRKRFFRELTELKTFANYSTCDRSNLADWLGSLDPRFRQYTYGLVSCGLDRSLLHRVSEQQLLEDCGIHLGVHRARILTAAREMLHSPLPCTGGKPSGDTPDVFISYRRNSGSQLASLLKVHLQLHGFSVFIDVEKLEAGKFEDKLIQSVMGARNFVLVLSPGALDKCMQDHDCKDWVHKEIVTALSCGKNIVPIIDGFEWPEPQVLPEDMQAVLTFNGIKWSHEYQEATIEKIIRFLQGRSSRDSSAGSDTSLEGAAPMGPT
# [14] = measured here: relative caspase fold change +Dox/-Dox
# [15] = measured here: total cells with miR-34 induction, stronger effect = lower value
# [16] = measured here: total cells without miR-34 induction
# [17] = MELAS cybrid survival, CellTiter-Glo 48 h, stronger effect = higher value
# [18] = Rieske KO mouse fibroblast survival, CellTiter-Glo 72 h
smiles,measurement,setting,value
CN[C@@H]1C[C@H]2O[C@@](C)([C@@H]1OC)n1c3ccccc3c3c4c(c5c6ccccc6n2c5c31)C(=O)NC4,AC50,[1],0.118 µM (active)
same,AC50,[2],0.263 µM (active)
same,AC50,[3],0.209 µM (active)
same,AC50,[4],0.209 µM (active)
same,IC50,[5],0.833 µM (active)
same,fold change,"[6]; stronger effect = lower value, cell number ratio, induced over uninduced",1.19 (inactive)
same,fold change,[6]; [14],0.478
same,cell count,[6]; [15],874
same,cell count,[6]; [16],732
CC1(C)CC[C@]2(NC(=O)C(C)(F)F)CC[C@]3(C)[C@H](C(=O)C=C4[C@@]5(C)C=C(C#N)C(=O)C(C)(C)[C@@H]5CC[C@]43C)[C@@H]2C1,AC50,[1],7.42 µM (active)
same,AC50,[2],10.5 µM (active)
same,AC50,[3],9.34 µM (active)
same,AC50,[4],7.42 µM (active)
same,IC50,[5],11.8 µM (active)
O=C(O)CNC(=O)C1C(=O)N(C2CCCCC2)C(=O)N(C2CCCCC2)C1=O,AC50,[1],20.9 µM (active)
same,outcome,[2],inactive
same,outcome,[3],inactive
same,outcome,[5],inactive
Cc1[nH]ncc1-c1cc2nc([C@@H]3CC4CCN3CC4)[nH]c(=O)c2s1,AC50,[1],18.6 µM (active)
same,AC50,[3],16.6 µM (active)
same,AC50,[4],14.8 µM (active)
same,IC50,[5],23.5 µM (active)
O=C(NCCCNc1nc(Nc2ccc(N3CCOCC3)cc2)ncc1C1CC1)C1CCC1,AC50,[1],20.9 µM (active)
same,AC50,[3],16.6 µM (active)
same,AC50,[4],14.8 µM (active)
CC(C)(C)c1cc(C=C(C#N)C#N)cc(Br)c1O,parasite load remaining,[7],43.4% (inactive)
same,viability,[7],165%
same,AC50,[1],20.9 µM (active)
same,AC50,[2],18.6 µM (active)
same,AC50,[3],23.5 µM (active)
same,AC50,[4],18.6 µM (active)
same,outcome,[5],inactive
same,fold change,[6]; stronger effect = lower value,0.886 (inactive)
same,fold change,[6]; [14],1.14
same,cell count,[6]; [15],7700
same,cell count,[6]; [16],8690
same,z-score,[8]; [17],-0.608 (inactive)
same,z-score,[8]; [18],-0.108
CN1C(=O)[C@@H](NC(=O)[C@H](CCC(F)(F)F)[C@H](CCC(F)(F)F)C(N)=O)N=C(c2ccccc2)c2ccccc21,outcome,[1],inactive
same,outcome,[2],inactive
same,outcome,[3],inactive
same,outcome,[4],inactive
same,outcome,[5],inactive
O=c1[nH]c2ccc(Cl)cc2c(N[C@@H]2CN3CCC2CC3)c1-c1nc2ccccc2[nH]1,AC50,[1],2.63 µM (active)
same,AC50,[9],1.87 µM (active)
same,AC50,[10],1.66 µM (active)
same,AC50,[2],3.32 µM (active)
same,AC50,[3],3.72 µM (active)
same,AC50,[4],3.32 µM (active)
same,IC50,[5],8.33 µM (active)
C/C1=C/C[C@@H](/C(C)=C/c2csc(C)n2)OC(=O)C[C@H](O)C(C)(C)C(=O)[C@H](C)[C@@H](O)[C@@H](C)CCC1,AC50,[1],0.00296 µM (active)
same,AC50,[3],0.00417 µM (active)
CC1=C2C[C@H]3[C@@H](CC=C4C[C@@H](O)CC[C@@]43C)[C@@H]2CC[C@]12O[C@@H]1C[C@H](C)CN[C@H]1[C@H]2C,outcome,[1],inactive
same,outcome,[9],inactive
same,outcome,[10],inactive
same,outcome,[2],inactive
same,outcome,[3],inactive
same,outcome,[11],inactive
same,outcome,[4],inactive
same,outcome,[5],inactive
same,fold change,[6]; stronger effect = lower value,0.912 (inactive)
same,fold change,[6]; [14],0.801
same,cell count,[6]; [15],4470
same,cell count,[6]; [16],4900
same,SSMD,[12],2.32
same,cell count,[12],7300
same,plate-normalised HSF1 focus index,[12],1.08 (inactive)
C[C@@H]1O[C@@H](O[C@@H]2C=C3CC[C@@H]4[C@H](CC[C@]5(C)[C@@H](c6ccc(=O)oc6)CC[C@]45O)[C@@]3(C)CC2)[C@H](O)[C@H](O)[C@H]1O,AC50,[1],0.0148 µM (active)
same,AC50,[2],0.0166 µM (active)
same,AC50,[3],0.0186 µM (active)
same,AC50,[4],0.0118 µM (active)
same,z-score,[8]; [17],1.14 (inactive)
same,z-score,[8]; [18],-0.344
same,remaining NAD,[13],10 nM (inactive)
CC[C@H]1/C=C\C=C/C[C@@H](C)[C@H](O)[C@@](C)(O)C(=O)[C@@H](C)[C@H](O)[C@@H](C)C(=O)[C@@H](C)[C@H](O)[C@@H](C)/C=C/C(=O)O[C@@H]2[C@H](C)[C@H](CC1)O[C@]1(CC[C@H](C)[C@H](C[C@@H](C)O)O1)[C@H]2C,AC50,[1],10.5 µM (active)
same,AC50,[9],20.9 µM (active)
same,AC50,[10],10.5 µM (active)
same,AC50,[2],7.42 µM (active)
same,AC50,[3],0.00525 µM (active)
same,AC50,[11],6.62 µM (active)
same,AC50,[4],0.0661 µM (active)
NC(=O)[C@@H](CC1CC1)[C@@H](CCC(F)(F)F)C(=O)N[C@H]1N=C(c2ccccc2)c2cccc(F)c2NC1=O,outcome,[1],inactive
same,outcome,[2],inactive
same,outcome,[3],inactive
same,outcome,[5],inactive

# Source: PubChem BioAssay
